Reference: the supplement of paper PMC3334620
The full ranking holds about 33,000 sequences; the median of “E-score (-0.5 to 0.5)” is about -0.041, and the highest 2% start at about 0.37. The full list was thinned out, with the highest values kept by preference.

What follows are sequences tested against T1, Ecm22 (UniProt Q05958) (assay: PBM E-score (8-mer binding enrichment) (E-score (-0.5 to 0.5)); higher = stronger / more preferred TF binding). Settings: protein concentration: 200 nM; construct: GST-full length.
T1 sequence: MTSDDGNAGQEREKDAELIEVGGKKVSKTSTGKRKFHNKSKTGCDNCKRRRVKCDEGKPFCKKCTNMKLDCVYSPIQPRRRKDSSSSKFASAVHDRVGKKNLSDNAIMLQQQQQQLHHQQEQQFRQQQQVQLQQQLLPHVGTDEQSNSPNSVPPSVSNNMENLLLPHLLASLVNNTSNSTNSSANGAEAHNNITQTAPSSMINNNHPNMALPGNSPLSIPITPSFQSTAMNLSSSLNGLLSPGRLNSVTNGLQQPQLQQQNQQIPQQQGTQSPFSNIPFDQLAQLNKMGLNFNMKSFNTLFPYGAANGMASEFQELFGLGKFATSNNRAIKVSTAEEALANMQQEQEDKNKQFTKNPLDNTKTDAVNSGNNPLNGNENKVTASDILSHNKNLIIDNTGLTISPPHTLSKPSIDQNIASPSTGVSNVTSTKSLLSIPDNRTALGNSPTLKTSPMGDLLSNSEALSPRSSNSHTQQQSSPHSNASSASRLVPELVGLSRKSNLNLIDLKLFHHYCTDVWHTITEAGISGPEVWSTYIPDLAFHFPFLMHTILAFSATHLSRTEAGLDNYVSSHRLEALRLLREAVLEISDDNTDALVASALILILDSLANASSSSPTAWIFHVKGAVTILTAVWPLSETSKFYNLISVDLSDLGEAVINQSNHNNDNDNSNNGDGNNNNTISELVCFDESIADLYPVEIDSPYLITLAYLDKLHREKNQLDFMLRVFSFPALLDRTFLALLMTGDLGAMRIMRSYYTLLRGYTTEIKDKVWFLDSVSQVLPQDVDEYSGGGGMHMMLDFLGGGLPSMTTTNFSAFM
Procedure: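 Universal 'all 10-mer' protein binding microarrays (Agilent AMADID 015681) probed with GST-tagged S. cerevisiae TFs (full-length or DBD) made by in vitro transcription/translation (PURExpress), about 100-200 nM. Bound TF was detected with fluorescent anti-GST. Each ungapped 8-mer (which stands for itself and its reverse complement) is scored by the PBM enrichment score (E-score), a modified Wilcoxon-Mann-Whitney statistic from -0.5 to +0.5, computed with the Universal PBM Analysis Suite. Scale: above 0.35 generally sequence-specific binding.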

Sequence	PBM E-score
ACGAGGCA	0.401
ACCGTAAG	0.212
ATCGTAAG	0.308
CAGTACAA	-0.0343
CCGTATAA	0.473
CTACAGTC	-0.0606
GTAACCGA	0.332
AATCTGGA	-0.119
AATCGAGG	0.0537
CTAAGCGA	0.385
AAGCTGCA	-0.0356
ACAACTCC	-0.151
AGTATACG	0.433
CGGCATCA	0.0766
AACGCATT	0.0189
CCTTAGCA	-0.287
ACGACGTG	0.372
CAGAATCG	0.17
AAAGAGGT	-0.244
CACGTAAG	0.0432
ACCCTTGG	-0.233
ACCGTTCC	0.434
CCGAGTAG	0.0401
ACGCCCAG	-0.143
CGGGTCGC	0.187

Sequence	PBM E-score
ACTTCCAA	-0.156
GACTCGCA	0.151
ATGTCGTA	0.446
CTAACCGA	0.372
GAGGCGTA	0.155
GCGGGGAC	-0.152
ATATTTAA	0.0866
CCTTCCCG	-0.043
GCGAGCAA	0.198
ACCTCACA	-0.106
ATCGTATA	0.488
CCTTCGCA	0.183
AACCGAGC	0.355
CCCCGTAG	0.0215
AGCCGTAC	0.369
CGATCTAC	0.184
AATACGAT	0.384
CCGTAGAA	0.122
GGCACAAC	-0.169
CACGTACG	0.338
AGTACGTG	0.142
ACGCGAGA	0.281
GGGGACCA	-0.259
AGACAAAG	0.0946
GTGTACCA	0.0289

Sequence	PBM E-score
ACGCGGTG	-0.00032
GTCGTAGA	0.4
AGCGAGCG	0.345
CTCGTAAA	0.475
CTGACGTA	0.132
ACTCGGCT	0.112
AAAAACGG	0.13
CGTGTGTC	0.0878
CAGTACGC	0.06
GGGTATAC	0.15
TCATACAA	-0.115
AGACGAGA	0.166
CATATAAG	0.0284
TGAAAAAA	-0.0832
GACACCCA	-0.171
CATCGTGA	0.108
ACCGACGT	0.329
CAAGGACA	-0.247
ATGACGGG	-0.125
CCACCGGG	-0.108
CCACGAAA	-0.0672
ATACGTGA	0.171
CTCTTAAC	0.0664
CACGTTCC	0.201
ACGAGTCT	0.324

Sequence	PBM E-score
ACGCATAA	0.0983
CACGGTAC	0.113
CCAAACGC	0.177
TCCGTAAA	0.332
AGTTACGA	0.393
CGTACCAC	0.446
AAGCTCAG	-0.321
GGCAACTA	-0.282
CGAAACCA	0.28
GACGTATA	0.365
GCCCCCCA	-0.365
GCAGTGCC	-0.179
AAAGGGTC	-0.109
GTTGACCA	-0.16
AGCCTGTC	0.0499
AAAACGTA	0.164
AGCGAACA	0.198
CCGACGAG	0.165
GTCTACCA	-0.215
GATACGCA	0.231
ACGGCGAC	0.21
CCGTATGA	0.396
CGTATAGC	0.477
ACCTCTAG	-0.137
GAGTCGCA	0.133

Sequence	PBM E-score
GGGAGAAA	-0.141
AGAGGCGA	-0.00468
ACGTACGT	0.245
CATATACA	0.0321
AACTTGGT	0.0861
ACGACTCA	0.238
CGTATGAA	0.415
AAACGCTT	0.00074
CGAACGAG	0.428
AGACGGCC	-0.223
TATACGCA	0.415
AGCCCAGG	-0.341
GGGTACCA	-0.317
GTGGGTCA	-0.308
ACGTATTC	0.144
CGTGCGTA	0.233
ACAACGAA	0.257
ATGGTACA	-0.122
AGCGACTA	0.161
CAAGATCG	0.122
AAGCGAAC	0.268
AGTGGGCG	-0.167
CAAGGTGC	-0.235
CGCGATAG	0.135
TTAATAAA	0.169

Sequence	PBM E-score
GAATCGAC	0.163
AGTGGAAT	-0.0777
GCCACTCA	-0.196
GTGTACGA	0.481
AACGTACG	0.378
CCCGACCC	0.092
TCGAACGA	0.373
AGCGAGTG	0.324
CACGATTA	0.1
CTCGTTCA	0.47
AGTTTACA	-0.0418
AGAATTGC	-0.0838
ACACGGCA	0.108
AGACGGGG	-0.0581
GCACGGGA	0.0895
CGCGTATA	0.403
AACGACAA	0.41
CGTATATA	0.444
ATCTCGTG	0.193
AGGCTCAG	-0.211
GCATACGC	0.199
AACTAACG	0.141
CGTACCTC	0.435
ACCGAGTA	0.286
AGCAGCCG	-0.0197

Sequence	PBM E-score
CCTCGTCG	0.218
TACGATAA	0.408
AAACGAAC	0.454
GCACGTGC	-0.0189
CCGAGTAC	0.24
CGATCGTA	0.437
CGGGTACA	0.157
AGGTACTG	-0.183
CTGCGAAG	-0.0466
GCTTCGGA	0.121
GAAACGCC	0.0403
GGAACAGA	-0.378
ACCAGGCT	-0.198
AGTACAAG	0.0646
GGTCGTGA	-0.0346
AATCGAGC	0.237
ACCGAAAT	0.15
CGCTCACC	0.112
AAACGACC	0.45
CGTACATA	0.414
GGTGGAAC	0.236
CTGAAGTA	-0.134
